From PubChem BioAssay
Compounds with a hit are over-represented: about 28% of the library has one in this group of screens.
Mac1 fbg enh – enhancers of human CD11b/CD18 binding to fibrinogen | P05107+P11215 | 93,000 compounds, 0.07% hits | activation, % at 10 µM | K562 CD11b/CD18 adhesion to fibrinogen, ATPlite luminescence;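 active means 10 µM primary screen giving 50% or more activity, confirmed by 40% or more on retest at that dose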
CYP2C9 activ – CYP2C9 (human) activation. P11712. recombinant CYP2C9, luciferin-H conversion, luminescence; stronger effect = higher value; factor 1 = untreated enzyme, 0 = blocked. activation factor at 5 µM. 96,000 compounds, 1.4% hits. AID 1024;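 active means activation factor of 2 or more for CYP2C9 at a 5 µM dose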;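 further: 0 = sulfaphenazole-blocked wells and 1 = vehicle-only wells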
CYP2C9 inhib – blocks human cytochrome P450 2C9; 96,000 compounds, 20% hits; P11712; AID 777; inhibition, % at 5 µM; CYP2C9 Supersomes, luciferin-H conversion, luminescence;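 active means blocking of liver enzyme CYP2C9 beyond about 50% at 5 µM, limit read from the data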
CD11b adhes inh – CD11b/CD18-fibrinogen binding inhibition; K562 CD11b/CD18 adhesion to fibrinogen, ATPlite luminescence; Mn2+ added to activate the integrin; inhibition, % at 10 µM; 93,000 compounds, 0.54% hits;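 active means primary inhibition of 50% or more at 10 µM, then 40% or more on retest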
CYP2C19 act – activators of human cytochrome P450 2C19. P33261. recombinant CYP2C19, luciferin-H EGE luminescence; stronger effect = higher value; 0 = fully inhibited enzyme, 1 = untreated enzyme. activation factor at 5 µM. 96,000 tested, under 10 active. AID 1025;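 active means activation factor of at least 2 at 5 µM in the primary screen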;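 further: 0 = wells with 2.5 mM tranylcypromine and 1 = vehicle-only wells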
Target sequence (P33261 whole entry, looked up): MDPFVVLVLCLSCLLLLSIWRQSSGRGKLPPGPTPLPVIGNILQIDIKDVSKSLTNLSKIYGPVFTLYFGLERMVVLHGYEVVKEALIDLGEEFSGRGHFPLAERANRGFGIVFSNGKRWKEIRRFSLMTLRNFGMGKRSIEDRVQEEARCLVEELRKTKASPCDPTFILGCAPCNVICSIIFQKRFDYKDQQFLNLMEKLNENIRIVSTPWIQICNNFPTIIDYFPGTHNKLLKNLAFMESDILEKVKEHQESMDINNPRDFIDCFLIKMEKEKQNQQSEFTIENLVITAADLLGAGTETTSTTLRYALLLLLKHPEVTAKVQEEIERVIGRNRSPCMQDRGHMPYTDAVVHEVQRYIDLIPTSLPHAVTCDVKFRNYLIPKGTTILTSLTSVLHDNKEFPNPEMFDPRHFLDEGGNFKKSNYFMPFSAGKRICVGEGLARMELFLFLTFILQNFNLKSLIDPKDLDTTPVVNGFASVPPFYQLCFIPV
CYP2C19 inh – blocks human cytochrome P450 2C19 | AID 778 | CYP2C19 Supersomes, luciferin-H EGE luminescence, 30 min | P33261 | 96,000 compounds, 21% hits | inhibition, % at 5 µM;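 active means CYP2C19 inhibition above a set limit at 5 µM in the primary screen, cut at about 50% in these data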;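 further: plate controls were negative control wells for no effect and 2.5 mM tranylcypromine positive control for full effect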
* hit, by the source's call.

`O=C1CC(N2CCN(c3cccc(C(F)(F)F)c3)CC2)C(=O)N1c1ccc(F)cc1` (stereo not given) gave CYP2C9 activ 0.8, CYP2C9 inhib 19.9, CYP2C19 act 0.9 and CYP2C19 inh 11.0.
Screening CCN(CC)c1cc(Oc2ccccc2)ncn1 returned Mac1 fbg enh -1.1, CYP2C9 activ 0.7, CYP2C9 inhib 31.2, CD11b adhes inh -3.3, CYP2C19 act 0.2 and CYP2C19 inh 80.0*.
`C[C@H](NC(=O)C1(c2ccccc2)CCN(C(=O)[C@H]2CSCN2C(=O)OC(C)(C)C)CC1)C(=O)O` gave Mac1 fbg enh 1.0, CYP2C9 activ 0.9, CYP2C9 inhib 11.4, CD11b adhes inh -12.0, CYP2C19 act 0.9 and CYP2C19 inh 9.1.
Screening CCOc1ccc(N(CC(=O)O)S(=O)(=O)c2cccnc2)cc1 returned Mac1 fbg enh 1.2, CYP2C9 activ 1.2, CYP2C9 inhib -17.8, CD11b adhes inh -8.4, CYP2C19 act 1.1 and CYP2C19 inh -7.2.
Cc1cccc(C)c1-n1c(SCC(=O)NCc2ccco2)nc2ccccc2c1=O was read as CYP2C9 activ 0.7, CYP2C9 inhib 32.0, CYP2C19 act 0.6 and CYP2C19 inh 44.4.
`O=C(c1cccs1)N1CCC(c2ccccc2)C1` (stereo not given) gave Mac1 fbg enh 4.0, CYP2C9 activ 0.2, CYP2C9 inhib 80.7*, CD11b adhes inh -56.7, CYP2C19 act 0 and CYP2C19 inh 97.9*.
Cc1ccc(C(=O)CSc2nccn2-c2ccccc2)cc1 was read as CYP2C9 activ 0.7, CYP2C9 inhib 31.4, CYP2C19 act 0.4 and CYP2C19 inh 56.2*.
`O=C1C2ON(c3ccccc3)C(c3cccnc3)C2C(=O)N1Cc1ccccc1` (stereo not given) gave Mac1 fbg enh 0.6, CYP2C9 activ 0.1, CYP2C9 inhib 88.0*, CD11b adhes inh -0.2, CYP2C19 act 0 and CYP2C19 inh 100.4*.
Cc1cc2cc(CN(CCN3CCOCC3)C(=O)Nc3ccccc3F)c(=O)[nH]c2cc1C was read as Mac1 fbg enh -3.0, CYP2C9 activ 0.9, CYP2C9 inhib 11.8, CD11b adhes inh 2.7, CYP2C19 act 0.8 and CYP2C19 inh 16.0.
For c1ccc(-c2ncc(CSc3nncn3-c3ccccc3)s2)cc1 the results were Mac1 fbg enh -1.0, CYP2C9 activ 1.3, CYP2C9 inhib -25.5, CD11b adhes inh -10.4, CYP2C19 act 0.4 and CYP2C19 inh 59.0*.
`Cc1nc(CS(=O)(=O)c2ccc(Cl)cc2)cc(N2CCOCC2)n1` gave CYP2C9 activ 0.5, CYP2C9 inhib 52.6*, CYP2C19 act 0.2 and CYP2C19 inh 80.5*.
`COc1ccc(C2(CCN)CC(C)N(C)CC2C)cc1` (stereo not given) gave Mac1 fbg enh 1.7, CYP2C9 activ 1.1, CYP2C9 inhib -10.1, CD11b adhes inh 9.4, CYP2C19 act 1 and CYP2C19 inh 1.6.
Cc1noc(/C=C/N(C)C)c1S(=O)(=O)N(C)CC(=O)NC1CCCCC1 was read as Mac1 fbg enh -0.7, CYP2C9 activ 0.4, CYP2C9 inhib 62.2*, CD11b adhes inh -3.2, CYP2C19 act 0.6 and CYP2C19 inh 38.9.
For Cc1ccc2[nH]c(=O)c3cc(C(=O)N4CCN(C(=O)c5ccco5)CC4)sc3c2c1 the results were Mac1 fbg enh -5.9, CYP2C9 activ 0.9, CYP2C9 inhib 10.3, CD11b adhes inh 7.6, CYP2C19 act 1 and CYP2C19 inh -3.0.
`COc1cc(C)c(C(C)C)cc1S(=O)(=O)N1CCOCC1` gave Mac1 fbg enh 1.4, CYP2C9 activ 2*, CYP2C9 inhib -99.3, CD11b adhes inh -1.5, CYP2C19 act 0.7 and CYP2C19 inh 33.5.
For Cc1ccc(Cn2c(-c3nonc3N)nc3ccccc32)cc1 the results were Mac1 fbg enh -2.0, CYP2C9 activ 0.7, CYP2C9 inhib 31.4, CD11b adhes inh -8.5, CYP2C19 act 0.8 and CYP2C19 inh 22.2.
Screening Cc1occc1-c1nnc(SCC(=O)N2CCCc3ccccc32)n1Cc1ccco1 returned Mac1 fbg enh -2.5, CYP2C9 activ 0.5, CYP2C9 inhib 50.4*, CD11b adhes inh -10.0, CYP2C19 act 0.3 and CYP2C19 inh 67.3*.
Screening CC(C)CCNC(=O)NC(=O)COC(=O)C1CCN(S(=O)(=O)c2ccccc2F)CC1 returned Mac1 fbg enh 0.5 and CD11b adhes inh 3.6.
